From PubChem BioAssay (NCI) come the findings set out here.

Each structure is given as a SMILES string. The panel holds about 83,000 compounds, 20% with a hit somewhere; the sample as a whole holds those more often.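 Interpretation: 100, growth as untreated; towards 0, rising growth inhibition; 0, no net growth; 0 to -100, cell death. Compounds scoring below 10 were considered active.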 Active and inactive are the calls of the source.

In this assay the test system is HCT-116 colon. Put plainly: NCI-60 one-dose screen, 48 h (100 = growth as untreated, 0 = no growth, -100 = all killed). The settings on record: 10 µM unless noted. The method, then: Growth inhibition of the HCT-116 human tumor cell line is measured as a screen for anti-cancer activity. Cells are grown in 96 well plates and exposed to the test compound for 48 hours. Compounds are tested at a single concentration, which is 10^-5 M for most compounds. The reported endpoint is percent growth (GI% or GIPRCNT), where numbers from 0 - 100% represent growth inhibition, and numbers from -100% - 0 represent cell death. For example, a value of 40 represents 60% growth inhibition. A value of 0 means no net growth occurred over the course of the experiment. A value of -40 indicates 40% of cells at the beginning of the experiment died by the end of the experiment. A value of -100 means all cells are dead at the end of the experiment.
NCI-60 Human Tumor Cell Lines Screen was performed using the standard one-dose NCI protocol, which is described in more detail at https://dtp.cancer.gov/discovery_development/nci-60/default.htm.
Compounds with GIPRCNT values below 10 were considered active. Activity score was based on GIPRCNT using the following formula: […]
Score is 0 for GIPRCNT values of 100 or above, 50 for GIPRCNT values of 0, and 100 for GIPRCNT values of -100.
As for `C[CH2][Pb]([CH2]C)([CH2]C)[O]C(=O)c1ccc(N)cc1`, the growth was 57.7% (inactive). With `CN1CC2CCC(C1)C2=O`, the growth was 95.4% (inactive). The value for `N#CC1c2ccccc2C=CN1C(=O)c1ccc(N(CCCl)CCCl)cc1` (stereo not given) was 104% (inactive). For the compound `S=P(N1CCCCCC1)(N1CC1)N1CC1`, the growth is 99.8% (inactive). In the case of `CC(=O)OC1CCC2(C)C(=CCC3C4CC(CN5CC5)C(=O)C4(C)CCC32)C1` (stereo not given) it was 74.4% (inactive).

As to `O=C(O)C1[O][Sb][O]C1C(=O)O` (stereo not given), the growth is 103% (inactive). In the case of `C=C=[CH][Sn]([c]1ccccc1)([c]1ccccc1)[c]1ccccc1` it was -97.4% (active); in that of `O=C(CCF)c1ccc(O)cc1`, 103% (inactive). The value for `CC(=O)N1N=C(c2ccccc2)CC1c1sc(N(CCCl)CCCl)nc1Cl` (stereo not given) was 92.5% (inactive); that for `Nc1ccc([N+](=O)[O-])c2c1Oc1ccccc1O2` was 99.7% (inactive); that for `OB([O][Hg][c]1ccccc1)[O][Hg][c]1ccccc1` was -68.4% (active). In the case of `NC(=O)SCC(=O)Nc1ccc([As](=O)(O)O)cc1` it was 85.6% (inactive); in that of `CC[CH2][Pb]([CH2]CC)([CH2]CC)[O]C(=O)C(F)(F)F`, -95% (active). In the case of `COc1cc2c(cc1OC)CN(C)C(C)C2` (stereo not given), the growth is 105% (inactive). The value for `CN1C(=O)NC(=O)C(N=Nc2ccc(Cl)cc2)C1=O` (stereo not given) was 93.3% (inactive); that for `C[C@]12CC[C@@H]3c4ccc(OC(=O)Cc5ccc(N(CCCl)CCCl)cc5)cc4CC[C@H]3[C@@H]1CC[C@@H]2OC(=O)Cc1ccc(N(CCCl)CCCl)cc1` was 104% (inactive).

Take `Clc1ccc(SSC(Cl)(Cl)Cl)cc1`: the growth is 101% (inactive).

Turning to `O=C1NC(=S)NC(=O)C1=Cc1ccccc1`, the growth is 107% (inactive).

For `C[C@]12CC[C@@H]3C4=C(CC[C@H]3[C@@H]1CC[C@@H]2O)CC(=O)CC4`, the growth is 102% (inactive). In the case of `CC12CC[C@H](O)C=C1/C(=N/O)CC1C2CCC2(C)C1CC[C@@H]2O` (stereo not given in full), the growth was 93.3% (inactive). Take `CCN(CC)c1ccc(C=C2C(=O)NC(=S)NC2=O)cc1`: the growth is 93.9% (inactive).

Take `CNC(=O)Oc1ccccc1`: the growth was 106% (inactive). The value for `CCCCNCCc1ccccn1` was 102% (inactive); that for `CCC[CH2][Sn]([CH2]CCC)([CH2]CCC)[O]C(=O)c1ccc(Cl)cc1Cl` was -87.6% (active).

For `CCCCOC(=O)c1ccccc1C(=O)O.CCCCOC(=O)c1ccccc1C(=O)O.[Cu+2]`, the growth is 102% (inactive). The value for `O=C(O)CNC(=O)c1ccccc1` was 98.2% (inactive).

As to `ClCCN(CCCl)c1nc(Cl)c(C2CC(c3ccccc3)=NN2c2ccccc2)s1` (stereo not given), the growth is 78.3% (inactive). In the case of `CN(C)P1(N(C)C)=NP(N(C)C)(N(C)C)=NP(N(C)C)(N(C)C)=N1` it was 102% (inactive); in that of `O=C(NCCNC(=O)c1ccc([As](O)O)cc1)c1ccc([As](O)O)cc1`, 101% (inactive); in that of `CN1CCN(C(=O)COc2ccc(/C=C3\CC4C5CC=C6CC(Cl)CCC6(C)C5CCC4(C)C3=O)cc2)CC1` (stereo not given), 34.6% (inactive). The value for `C[C@]12CC[C@H]3[C@@H](C[C@@H]4N=C(c5ccc(O)cc5)S[C@@]45C[C@H](O)CC[C@]35C)[C@@H]1CC[C@@H]2O` was 43.8% (inactive).

Take `CC1(C)N=C(N)N=C(N)N1c1cccc(C(=O)Nc2cccc(S(=O)(=O)F)c2)c1`: the growth was 101% (inactive). Take `O=C1C=CC(=O)C2C1C1(Cl)C(Cl)=C(Cl)C2(Cl)C1(Cl)Cl` (stereo not given): the growth is 36.3% (inactive). The value for `O=[N+]([O-])c1cc([N+](=O)[O-])c(Cl)c(Cl)c1Cl` was -53.9% (active); that for `Cc1ccc(C[As+](c2ccccc2)(c2ccccc2)c2ccccc2)cc1` was 2.52% (active); that for `CC(C)(C)N(Cc1ccccc1)N=O` was 106% (inactive). Turning to `NC(=O)C(Br)CBr` (stereo not given), the growth was -92.7% (active). `ClCCN(CCCl)c1ccc(/C=C\c2ccnc3ccccc23)cc1`: the growth was 52.2% (inactive). The value for `Nc1c(Br)cc2c3c(cccc13)-c1ccccc1-2` was 81.4% (inactive). Take `O=C(CCl)NCNC(=O)CCl`: the growth is 92.1% (inactive).
